# Data reported in PubChem BioAssay (NCATS).
# Several values for one entry are separate records, joined by “and”; a condition that tells them apart may be missing. Equal entries are not always repeated. Records with an inconclusive call do not appear. A number with no mark means an inactive call. Activity calls are given as the source filed them. Calls come from the whole dose curve; as a rule, active = well fitted inhibition curve with a large enough effect; inconclusive = small, poorly fitted or top-dose-only effect; inactive = no such curve, though single readings can be large or run the other way.
# Molecular target: Retinaldehyde dehydrogenase 3 (Homo sapiens) (UniProt P47895)
# Test: qHTS for Inhibitors of the Aldehyde Dehydrogenase Family (ALDH1A3) Confirmatory screens (AID 2061311); note: nearly all actives have a fitted effect of over 60% in size; note: potency is the fitted concentration of half-maximal effect; for activity change, negative = inhibition: % is set by controls: 0 for no effect and ±100 for the full control effect
# Details: ALDH inhibition qHTS; series mostly up to 46 µM; activity change, negative = inhibition: at the top concentration
Compound,outcome,"activity change, negative = inhibition",Potency
CCCOc1ccc(C(=O)Nc2ccc(NC(=O)c3cccc(Cl)c3)cc2)cc1,inactive,,
COc1ccccc1-c1cc2c(nc1OC)nc(CC1CC1)n2C,,-25.2%,
CC(=O)NC(c1ccco1)c1cc(Cl)c2ccccc2c1O (stereo not given),,,11.3 µM (active)
COCCOc1ccc(C(=O)N[C@@H]2CN(C(=O)NCc3ccccc3)CCC[C@H]2O)cc1,,1.57%,
CC[C@H]1CN(C(=O)Nc2cccc(OC)c2)CC[C@H]1CC(=O)NCc1ccccc1,,-53.1%,
COc1cccc(CCC(=O)NCc2nnc3c(-c4nc(C)no4)cccn23)c1,,-20.1%,
COc1ccc(C2(C(=O)NCc3ccccc3)CCOCC2)cc1,inactive,,
Cc1cc(=O)[nH]c(CCNc2nc(-c3ccncc3)nc3c2c(C)nn3C)n1,inactive; activator,,
CCc1nn(-c2ccc(OC)cc2)c(Oc2ccccc2F)c1CCC(=O)NC(C)C,,-9.42%,
CCOCc1ccccc1Nc1ncnc2onc(-c3ccc(Cl)cc3)c12,,3.24%,
Cc1ccc(C(=O)c2cn(Cc3cccc(F)c3)c3nc(C)ccc3c2=O)cc1,,-9.43%,
O=C(Cn1cnc2onc(-c3ccc(Cl)cc3)c2c1=O)Nc1ccc(F)cc1,,-20.8%,
O=C1Cc2cc(S(=O)(=O)N3CCN(c4ccccc4)CC3)ccc2N1,inactive,,
O=C(C#Cc1ccccc1)NC1CCCc2c1cnn2-c1ccc(F)cc1F (stereo not given),,-9.82%,
CCc1nn2c(=O)c(S(=O)(=O)Nc3ccc(Cl)cc3)c(C)nc2s1,,-3.82%,
CN1Cc2nc(Nc3ccc(C(F)(F)F)cc3)ccc2OCC1=O,,,15.8 µM (active)
CNCc1ccc(N2CCCC2)cc1,,-10.3% [at 85.7 µM],
O=C(Nc1ccc([C@@H](O)[C@H]2COCC(=O)N2CCCc2ccccc2)cc1)C1CCC1,,-42.5%,
O=C(CCS(=O)(=O)c1cccc2nonc12)Nc1ccc(F)cc1F,,-34.9%,

# Molecular target: Retinaldehyde dehydrogenase 3 (Homo sapiens) (UniProt P47895)
# Test: qHTS for Inhibitors of the Aldehyde Dehydrogenase Family (ALDH1A3) Primary screen (AID 2061315);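 note: plate controls were DMSO vehicle for no effect and reference inhibitor for full effect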
# Details: ALDH inhibition qHTS; series mostly up to 56 µM; activity change, negative = inhibition: at the top concentration
row,Compound,"activity change, negative = inhibition"
1,COc1ncc(Nc2ncc([C@H](C)N3CCN(S(C)(=O)=O)CC3)cc2-c2nc(C)nc(N)n2)cc1F,-6.58%
2,O=C(c1ccc(/C=C/c2n[nH]c3ccccc23)cc1)N1CCNCC1,-18.9%
3,[2H]C([2H])(Nc1nc(-c2ccccc2C([2H])(C([2H])([2H])[2H])C([2H])([2H])[2H])ncc1C)c1ccc(-n2ccnn2)cc1,0.334%
4,Cc1c[nH]c2ncnc(N3CCC(CN)(C(=O)Nc4cccc(OC(=O)N(C)C)c4)CC3)c12,-3.11%
5,CC(C)NC(=O)COc1cccc(-c2nc(Nc3ccc4[nH]ncc4c3)c3ccccc3n2)c1,16.8%
6,C#Cc1cccc(Nc2ncnc3cc(OCCOC)c(OCCOC)cc23)c1,-5.79%
7,COc1ccc(Cl)c(Nc2nc3ccccc3nc2NS(=O)(=O)c2cccc(NC(=O)C(C)(C)N)c2)c1,45.3%
8,CCn1c(=O)c(-c2ccc(Cl)cc2Cl)cc2cnc(Nc3ccc(N4CCNCC4)c(F)c3)nc21,-12.3%
9,CCN1CCN(Cc2ccc(NC(=O)Nc3ccc(Oc4cc(NC)ncn4)cc3)cc2C(F)(F)F)CC1,8.39%
10,C[C@@H]1COC(Nc2ccc3ncnc(Nc4ccc(OCc5nccs5)c(Cl)c4)c3c2)=N1,2.25%
11,Cc1cccc(-c2[nH]ncc2-c2ccc(F)c(-c3cnn(CCO)c3)c2)n1,61.6%
12,Cc1c(NC(=O)OCC2COCCN2)cn2ncnc(Nc3ccc4c(cnn4Cc4cccc(F)c4)c3)c12 (stereo not given),-18.1%

# Molecular target: Aldehyde dehydrogenase 1A1 (Homo sapiens) (UniProt P00352)
# Test: qHTS for Inhibitors of the Aldehyde Dehydrogenase Family (ALDH1A1) Confirmatory screens (AID 2061316); note: nearly all actives have a fitted effect of over 65% in size; note: potency is the fitted concentration of half-maximal effect; for activity change, negative = inhibition: % is set by controls: 0 for no effect and ±100 for the full control effect
# Details: ALDH inhibition qHTS; series mostly up to 47.3 µM; activity change, negative = inhibition: at the top concentration
Compound,Potency,"activity change, negative = inhibition"
O=C1Cc2cc(S(=O)(=O)N3CCN(c4ccc(O)cc4)CC3)ccc2N1,11.3 µM (active),
CC(=O)N1CCN(c2ccc(N)cc2)CC1,25.2 µM (active),
Cc1ccnc(NC(=S)N2CCN(c3cc(Cl)cc(Cl)c3)CC2)c1,5.65 µM (active),
Nc1ccccc1S(=O)(=O)Nc1cccc2cccnc12,,-8.48%

# Test system: not listed separately
# Test: BET inhibitor-based combinations targeting novel dependencies in MECOM-rearranged (r) AML: SET-2 cell line (AID 2202231); note: nearly all actives have a fitted effect of over 35% in size; note: potency is the fitted concentration of half-maximal effect;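 for viability: plate controls were DMSO treated cells for no effect and wells without cells for full effect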
# Details: SET-2 AML cells viability, CellTiter-Glo luminescence, 48 h; viability: active compounds read low, concentration not given here
# Method in brief: (§1)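 Viability of cells (500 per well) is scored by luminescent CellTiter-Glo at 48 hr post-dosing. Eleven-point titrations are normalized to DMSO and empty controls and reduced to AUC values.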
Compound,viability,Potency
COc1ccc2[nH]c(S(=O)Cc3ncc(C)c(OC)c3C)nc2c1 (stereo not given),97.7%,
CC(/C=C/C(=O)NO)=C\[C@@H](C)C(=O)c1ccc(N(C)C)cc1,,0.372 µM (active)
C=CC(=O)Nc1cccc(Nc2nc(Nc3ccc(N4CCN(C(C)=O)CC4)cc3OC)ncc2C(F)(F)F)c1,,14.8 µM (active)

# Test system: not listed separately
# Test: BET inhibitor-based combinations targeting novel dependencies in MECOM-rearranged (r) AML: OCI-AML3 cell line (AID 2202232); note: nearly all actives have a fitted effect of over 35% in size; note: potency is the fitted concentration of half-maximal effect;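 for viability (% of control): plate controls were DMSO vehicle wells for no effect and wells without cells for full effect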
# Details: CellTiter-Glo luminescence, 48 h; Potency: OCI-AML3 viability; series mostly up to 46 µM; viability (% of control): at the top concentration
# Method in brief: as §1
Compound,viability (% of control),Potency
COc1ccc2[nH]c(S(=O)Cc3ncc(C)c(OC)c3C)nc2c1 (stereo not given),76.9%,
Cc1cnc(Nc2ccc(F)cc2Cl)nc1-c1c[nH]c(C(=O)NC(CO)c2cccc(Cl)c2)c1 (stereo not given),,4.68 µM (active)
CC(/C=C/C(=O)NO)=C\[C@@H](C)C(=O)c1ccc(N(C)C)cc1,,0.662 µM (active)
C=CC(=O)Nc1cccc(Nc2nc(Nc3ccc(N4CCN(C(C)=O)CC4)cc3OC)ncc2C(F)(F)F)c1,,18.6 µM (active)
Cn1cc(-c2cnn3c(N)c(Br)c(C4CCCNC4)nc23)cn1 (stereo not given),,10.5 µM (active)

# Test system: not listed separately
# Test: BET inhibitor-based combinations targeting novel dependencies in MECOM-rearranged (r) AML: MV-4-11 cell line (AID 2202233); note: potency is the fitted concentration of half-maximal effect; nearly all actives have a fitted effect of over 45% in size
# Details: MV-4-11 AML viability, CellTiter-Glo luminescence, 48 h; series mostly up to 46 µM; viability, % of control: at the top concentration
# Method in brief: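 Using pin-tool transfer, drugs were added in 11 doses to cells (500/well), incubated 48 hr, and assessed with CellTiter-Glo. Z-AUC is a mean-centring transformation applied separately to each screened line.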
row,Compound,Potency
1,COc1ncc(Nc2ncc([C@H](C)N3CCN(S(C)(=O)=O)CC3)cc2-c2nc(C)nc(N)n2)cc1F,41.7 nM (active)
2,Cc1cnc(Nc2ccc(F)cc2Cl)nc1-c1c[nH]c(C(=O)NC(CO)c2cccc(Cl)c2)c1 (stereo not given),296 nM (active)
3,CC(/C=C/C(=O)NO)=C\[C@@H](C)C(=O)c1ccc(N(C)C)cc1,417 nM (active)
4,C=CC(=O)Nc1cccc(Nc2nc(Nc3ccc(N4CCN(C(C)=O)CC4)cc3OC)ncc2C(F)(F)F)c1,2950 nM (active)
5,O=C(c1ccc(/C=C/c2n[nH]c3ccccc23)cc1)N1CCNCC1,132 nM (active)
6,Cc1c[nH]c2ncnc(N3CCC(CN)(C(=O)Nc4cccc(OC(=O)N(C)C)c4)CC3)c12,1.86 µM (active) and 1.05 µM (active)
7,C#Cc1cccc(Nc2ncnc3cc(OCCOC)c(OCCOC)cc23)c1,5900 nM (active)
8,COc1ccc(Cl)c(Nc2nc3ccccc3nc2NS(=O)(=O)c2cccc(NC(=O)C(C)(C)N)c2)c1,7420 nM (active)
9,CCn1c(=O)c(-c2ccc(Cl)cc2Cl)cc2cnc(Nc3ccc(N4CCNCC4)c(F)c3)nc21,525 nM (active)
10,CCN1CCN(Cc2ccc(NC(=O)Nc3ccc(Oc4cc(NC)ncn4)cc3)cc2C(F)(F)F)CC1,2.3 nM (active)
11,Cc1c(NC(=O)OCC2COCCN2)cn2ncnc(Nc3ccc4c(cnn4Cc4cccc(F)c4)c3)c12 (stereo not given),18600 nM (active)
12,Cn1cc(-c2cnn3c(N)c(Br)c(C4CCCNC4)nc23)cn1 (stereo not given),468 nM (active)
